According to PubChem BioAssay (NCI):
Where “and” joins values, the source holds several entries; their conditions need not be identical. Identical values can stand only once. Compounds without any hit were thinned out: in the full panel of roughly 83,000, 20% have a hit.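 Negative percent growth values reflect cell death: -40 means 40% of the cells present at the start died, and -100 means all died.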 Calls of active or inactive are those of the source. Rule for the calls: active = growth percent below 10; inactive = the rest.

Assays:
UACC-62 melanoma = assay: NCI-60 one-dose screen, 48 h (100 = growth as untreated, 0 = no growth, -100 = all killed); details: 10 µM unless noted
TK-10 renal = assay: as above; details: 10 µM unless noted

Row | Compound | growth (UACC-62 melanoma) | growth (TK-10 renal)
1 | O=C(O)CCCC(=O)Nn1c(Cc2ccc(Cl)cc2)n[nH]c1=O | 70.6% [100 µM] (inactive) and 92.1% [100 µM] (inactive) | 85.5% [100 µM] (inactive) and 95% [100 µM] (inactive)
2 | Cc1ccc(C)c(NC(=O)/C(=N\N)C(c2cnc3ccc([N+](=O)[O-])cc3n2)[N+](=O)[O-])c1 (configuration not stated) | 46.3% [100 µM] (inactive) and 15.7% [100 µM] (inactive) | 146% [100 µM] (inactive) and 18.1% [100 µM] (inactive)
3 | Cc1ccc(OCC2OC(n3cnc4nc(N)nc(Cl)c43)CC2Oc2ccc(C)cc2)cc1 (configuration not stated) | 50.4% [100 µM] (inactive) and -64% [100 µM] (active) | 104% [100 µM] (inactive) and -84.6% [100 µM] (active)
4 | N#Cc1nc(-c2cccc(-c3nc(C#N)c(N)o3)n2)oc1N | 89.4% [100 µM] (inactive) and 63.8% [100 µM] (inactive) | 96.3% [100 µM] (inactive) and 84.9% [100 µM] (inactive)
5 | C=C1C(=O)OC2CC(C)C3(O)CCC(=O)C3(C)CC12 (configuration not stated) | 9.02% [100 µM] (active) and 6.55% [100 µM] (active) | 39.8% [100 µM] (inactive) and 21.4% [100 µM] (inactive)
6 | Cc1cc2nn(C3CCCO3)nc2cc1C (configuration not stated) | 70.8% [100 µM] (inactive) and 101% [100 µM] (inactive) | 81.3% [100 µM] (inactive) and 101% [100 µM] (inactive)
7 | COc1cc([C@H]2OC[C@@H]3C(c4cc(OC)c5c(c4)OCO5)OC[C@H]23)cc(OC)c1OC (some centres not stated) | 66.5% [100 µM] (inactive) and 25.8% [100 µM] (inactive) | 84.5% [100 µM] (inactive) and 28.7% [100 µM] (inactive)
8 | O=C1C=CC=C/C1=C1\N=C(c2ccccc2OCC(=O)c2ccc(Br)cc2)SS1 | 48.5% [100 µM] (inactive) and 35.3% [100 µM] (inactive) | 65.8% [100 µM] (inactive) and 57.6% [100 µM] (inactive)
9 | COC(=O)C(/C(=N/NC(N)=O)C(=O)Nc1ccc(C)cc1)c1nc2ccc([N+](=O)[O-])cc2[nH]c1=O (configuration not stated) | 61.4% [100 µM] (inactive) and 23.2% [100 µM] (inactive) | 111% [100 µM] (inactive) and 43.2% [100 µM] (inactive)
10 | C[C@@H]1C[C@@H]2OC(=O)[C@]3(C)[C@H]2[C@@H](OC3(C)O)[C@]2(C)C(=O)C=C[C@@H]12 (some centres not stated) | -84.2% [100 µM] (active) and -97.9% [100 µM] (active) | -7.81% [100 µM] (active) and -18.5% [100 µM] (active)
11 | N#CC(=S)Nc1ccc(F)cc1 | 8.57% [100 µM] (active) and 0.965% [100 µM] (active) | 33.9% [100 µM] (inactive) and 8.52% [100 µM] (active)
12 | O=C(Cc1nc2ccc(C(=O)c3ccccc3)cc2[nH]c1=O)C(=O)Nc1ccccc1[N+](=O)[O-] | 30.2% [100 µM] (inactive) and -20.2% [100 µM] (active) | 75.1% [100 µM] (inactive) and 12.6% [100 µM] (inactive)
13 | CC(=N\N=C\c1ccccn1)/C(C)=N/N=C/c1ccccn1 | 86% [100 µM] (inactive) and 54.1% [100 µM] (inactive) | 108% [100 µM] (inactive) and 118% [100 µM] (inactive)
14 | O[C@H]1[C@H](O)[C@@H](Cn2nnc(-c3ccccc3)c2-c2ccccc2)OCO[C@@H]1Cn1nnc(-c2ccccc2)c1-c1ccccc1 | -77.8% [100 µM] (active) | -89.7% [100 µM] (active)
15 | Clc1c(Cl)c(Cl)c2nn(C3CCCO3)nc2c1Cl (configuration not stated) | -16.1% [100 µM] (active) and -100% [100 µM] (active) | 24.5% [100 µM] (inactive) and -76.8% [100 µM] (active)
16 | Cc1ccc(/C=C2/N=C(N/N=C\c3ccccc3)NC2=O)cc1 | 28.2% [100 µM] (inactive) and 56.4% [100 µM] (inactive) | -15.5% [100 µM] (active) and 0.251% [100 µM] (active)
17 | CC(=O)C1=C(C)N2C(=NC3=C(CCc4ccccc43)C2c2cccc(Br)c2)S1 (configuration not stated) | 52.3% [100 µM] (inactive) and 8.59% [100 µM] (active) | 112% [100 µM] (inactive) and 48.5% [100 µM] (inactive)
18 | CCOC(=O)COc1cc(-c2ccccc2)nc2cc(F)ccc12 | 67.3% [100 µM] (inactive) and 60.3% [100 µM] (inactive) | 95.9% [100 µM] (inactive) and 90.1% [100 µM] (inactive)

Row | Compound | growth (UACC-62 melanoma) | growth (TK-10 renal)
19 | COC(=O)/C=C\C(C#N)(C#N)N=Cc1ccsc1 | -87.5% [100 µM] (active) and -74.6% [100 µM] (active) | -98.5% [100 µM] (active) and -84.4% [100 µM] (active)
20 | C=CC(COC(=O)C(C)(C)OC(C)=O)c1ccc(OC(=O)C(C)C)c(OC)c1 (configuration not stated) | -92.2% [100 µM] (active) and -93.9% [100 µM] (active) | -92.8% [100 µM] (active) and -93% [100 µM] (active)
21 | Cc1ccc(OCC2OC(n3cnc4nc(Cl)nc(Cl)c43)CC2Oc2ccc(C)cc2)cc1 (configuration not stated) | -72.2% [100 µM] (active) and -100% [100 µM] (active) | 1.81% [100 µM] (active) and -100% [100 µM] (active)
22 | COc1cc(C)c2c(c1C=O)Oc1c(c(C)c(O)c3c1C(O)OC3=O)OC2=O (configuration not stated) | -82.4% [100 µM] (active) and 98.2% [100 µM] (inactive) | -0.673% [100 µM] (active) and 99.4% [100 µM] (inactive)
23 | COc1ccc2cc1Oc1ccc(cc1)CC1c3cc(OC)c(cc3CCN1C)Oc1c(OC)c(OC)cc3c1C(C2)N(C)CC3 (configuration not stated) | -46.8% [75 µM] (active) and -87.8% [75 µM] (active) | -57.1% [75 µM] (active) and -97.5% [75 µM] (active)
24 | Cc1ccc(/C=N/Nc2nncc3ccccc23)s1 | 6.4% [100 µM] (active) and 1.47% [100 µM] (active) | 105% [100 µM] (inactive) and 21.6% [100 µM] (inactive)
25 | CC(C)C1OC(N)=C(C#N)C1(C#N)C#N (configuration not stated) | 55.5% [100 µM] (inactive) and 25.9% [100 µM] (inactive) | 62.1% [100 µM] (inactive) and 24.7% [100 µM] (inactive)
26 | COc1ccc2c(C)cc(N/N=C/c3ccc(C)s3)nc2c1 | -86.5% [100 µM] (active) and -100% [100 µM] (active) | -66.6% [100 µM] (active) and -100% [100 µM] (active)
27 | COC(=O)C(C(=O)C(=O)Nc1c(C)cccc1C(C)(C)C)c1nc2ccc(Cl)cc2[nH]c1=O (configuration not stated) | 68% [100 µM] (inactive) and 84.1% [100 µM] (inactive) | 141% [100 µM] (inactive) and 105% [100 µM] (inactive)
28 | C[C@@H]1CC[C@H]2C(C)(C)[C@H]3C[C@@]12CC[C@@]3(C)O | 80.1% [100 µM] (inactive) and 6.26% [100 µM] (active) | 87.1% [100 µM] (inactive) and 15.8% [100 µM] (inactive)
29 | O=C(O)COc1cc(-c2ccccc2F)nc2cc3c(cc12)OCO3 | 83.2% [100 µM] (inactive) and 64.8% [100 µM] (inactive) | 113% [100 µM] (inactive) and 102% [100 µM] (inactive)
30 | CC(C)(C)c1cc(C2COC(=O)COCCOCC(=O)OCCOCCO2)cc(C(C)(C)C)c1O (configuration not stated) | 24.1% [100 µM] (inactive) and -65.6% [100 µM] (active) | -69.6% [100 µM] (active) and -100% [100 µM] (active)
31 | C=C1C(=O)O[C@H]2C[C@@]3(C)[C@H](O)CCC(=C)[C@@H]3[C@@H](OC(C)=O)[C@H]12 | -98.5% [100 µM] (active) and -92.2% [100 µM] (active) | -98% [100 µM] (active) and -95.5% [100 µM] (active)
32 | C/C(=C\COc1cc(O)c2c(c1)C(=O)c1cc(C)cc(O)c1C2=O)CCC1OC1(C)C (configuration not stated) | 41.3% [100 µM] (inactive) and 6.17% [100 µM] (active) | 42.6% [100 µM] (inactive) and 20.6% [100 µM] (inactive)
33 | CC(=O)C1=C(C)N2C(=NC3=C(CCc4ccccc43)C2c2ccc(Cl)cc2)S1 (configuration not stated) | 48.8% [100 µM] (inactive) and 14.3% [100 µM] (inactive) | 72.8% [100 µM] (inactive) and 35.4% [100 µM] (inactive)
34 | CCC1OC2(C)CC(C#N)(C#N)C1(C#N)C(=N)O2 (configuration not stated) | 34.6% [100 µM] (inactive) | 92.1% [100 µM] (inactive)
35 | C=C(C)C1CC2(C)C(C)CC(OC(=O)/C(C)=C\C)CC2C(OC(=O)/C(C)=C\C)C1O (configuration not stated) | 5.5% [100 µM] (active) | 34.6% [100 µM] (inactive) and 71% [100 µM] (inactive)
36 | COc1cc(-c2nc(SC)nc3c2CCc2ccccc2-3)cc(OC)c1OC | 42.6% [100 µM] (inactive) and 23.7% [100 µM] (inactive) | 41.4% [100 µM] (inactive) and 11% [100 µM] (inactive)
